Data reported in PubChem BioAssay (Tox21).
Results filed as inconclusive are left out. Activity calls are given as the source filed them. Calls come from the whole dose curve.

test: qHTS assay to identify small molecule agonists of the AP-1 signaling pathway - cell viability counter screen (AID 1159525); conditions: ME-180 (cervical carcinoma) AP-1-bla cells viability, ATP luminescence, 5 h; series mostly up to 76.8 µM; viability change, negative = cytotoxic: at the top concentration; note: nearly all actives have a fitted effect of over 55% in size
Excerpt: National Center for Advancing Translational Sciences [NCATS]
NIH Chemical Genomics Center [NCGC]
U.S. Environmental Protection Agency [EPA]
National Institutes of Environmental Health Sciences [NIEHS]
National Toxicology Program [NTP]
U.S. Food and Drug Administration [FDA]
Activator protein-1 (AP-1), a transcription factor, plays an important role in tumor genesis by regulating genes involved in cell proliferation, differentiation, apoptosis, and angiogenesis. AP-1 activity is induced by a complex network of signaling pathways that involves extracellular signals, such as growth factors. The AP-1 protein complex formed from c-Fos and c-Jun binding to the AP-1 response element results in transcriptional activation of genes containing such elements within their promoter.
Low molecular weight molecules have been discovered and developed to modulate various components of these signaling pathways, for example, MAP kinase inhibitors. However, many points of pathway modulation remain untested due to the lack of chemical probes making this signaling locus of general interest.
Using a beta-lactamase reporter-gene under control of the AP-1 response element, a cell-based assay [CellSensor(TM) AP-1-bla ME-180 developed by Invitrogen Corp.] was used to measure EGF-induced signaling. The Tox21 10K library compounds were measured for their ability to positively modulate the action of EC50 EGF on reporter gene activity. Compounds were screened in a 15-pt titration series in 1536-well format. The cytotoxicity of the Tox21 compound library against this cell line was tested in parallel by measuring the intra cellular ATP content in the same wells.
Tox21 Assay Protocol Summary:
2500 cells/5uL in Opti-MEM medium containing 0.5% dialyzed FBS, 0.1 mM NEAA, 1 mM sodium pyruvate and 10 mM HEPES was dispensed into 1536-well black wall/clear bottom plates using a Multidrop dispenser and cells were cultured at 37 degrees Celsius overnight. Next day 23 nL of compounds dissolved in DMSO, positive controls or DMSO were delivered to each well using a pin tool. The plates were incubated at 37 degrees Celsius for 5 hours. 1 uL of LiveBLAzerTM B/G FRET substrate (Solution A+B+C+D) was added to each well using a Flying Reagent Dispenser. After incubated at room temperature for 2.5 hours the plates were measured on an EnVision plate reader at Excitation 405nm, Emission1=460nm and Emission 2=530nm. The %Activity was determined from the ratio of 460nm/530nm.
After the plates were read for Beta-Lactamase assay on Envision; 3 ul Cell Titer Glo (Promega) was added to measure the cytotoxicity and the plates were then incubated at RT in dark for 30 min. The luminescence was read on ViewLux (Perkin Elmer, Shelton, CT) using 6 sec exposure. ViewLux data was expressed as relative luminescence units.
For primary data analysis, raw plate reads for each titration point were first normalized relative to […] EGF control (100%) and DMSO only wells (basal, 0%).
For primary data analysis for viability assay, raw plate reads for each titration point were first normalized Tetra n-octyl ammonium bromide control (-100%) and DMSO (control, 100%).

SMILES	viability change, negative = cytotoxic
C[C@@H]1[C@H](O)[C@@H](C)/C=C/C=C\C=C\C=C\C=C\C=C\C=C\[C@H](O[C@@H]2O[C@H](C)[C@@H](O)[C@H](N)[C@@H]2O)C[C@@H]2O[C@](O)(C[C@@H](O)C[C@@H](O)[C@H](O)CC[C@@H](O)C[C@@H](O)CC(=O)O[C@H]1C)C[C@H](O)[C@H]2C(=O)O (stereo in doubt)	-2.32% (inactive)
CC1CCCO1 (stereo not given)	-3.01% (inactive)
Cc1ccc2nc(N)[nH]c(=O)c2c1Sc1ccncc1	1.72% [at 35.3 µM] (inactive)
O=C(NC(Cc1cc(=O)[nH]c2ccccc12)C(=O)O)c1ccc(Cl)cc1 (stereo not given)	-0.6% [at 35.3 µM] (inactive)
O=C(O)c1cccc(C[C@@H]2COc3ccc(OCc4nc5cc(F)ccc5s4)cc3[C@@H]2O)c1	7.11% (inactive)
Cc1ccc(S(=O)(=O)NC(=O)NC2CCCCC2)cc1	-0.66% [at 35.3 µM] (inactive)
Nc1ccn([C@H]2CS[C@@H](CO)O2)c(=O)n1	7% (inactive)
O=C(c1ccccc1)c1ccc(O)cc1	8.92% (inactive)
C=CC(=O)O	-5.98% [at 35.3 µM] (inactive)
c1ccc2sc(SSc3nc4ccccc4s3)nc2c1	-2.35% [at 15.8 µM] (inactive)
COC(OC)OC	0.23% (inactive)
Nc1ccc(N=Nc2ccc(N)cc2)cc1	-1.05% [at 35.3 µM] (inactive)
CCCCCCCC/C=C/C(=O)O	8.82% [at 35.3 µM] (inactive)
CC1=CC[C@@]23C[C@@H]1C(C)(C)[C@@H]2CC[C@H]3C	0.862% (inactive)
O=C(O)c1cc(Cl)cc(Cl)c1O	-0.89% (inactive)
N[C@@H](Cc1cc(I)c(O)c(I)c1)C(=O)O	1.72% [at 35.3 µM] (inactive)
Cc1c[nH]c2ccccc12	4.98% [at 35.3 µM] (inactive)
COC(=O)c1sccc1S(N)(=O)=O	7.42% (inactive)
COc1ccc(C)cc1	0.383% (inactive)
CC(C)N(C)C	0.0204% (inactive)

SMILES	viability change, negative = cytotoxic
C1=CCC2CC=CC2C1 (stereo not given)	-5.17% (inactive)
O=C(O)CCS	5.77% (inactive)
CCCCCCCCCCCC(=O)OCC(O)CO (stereo not given)	-19.3% (inactive)
CC(=O)OCC(=O)[C@@]1(OC(C)=O)[C@@H](C)C[C@H]2[C@@H]3C[C@H](F)C4=CC(=O)C=C[C@]4(C)[C@@]3(F)[C@@H](O)C[C@@]21C	-8.67% [at 35.3 µM] (inactive)
CC(C)COC(=O)COc1cc(Cl)c(Cl)cc1Cl	-1.22% (inactive)
O=C(Nc1ccc(C(=O)O)c(O)c1)c1ccccc1	-13.8% [at 35.3 µM] (inactive)
CCCCCCCCCCCCCCN(C)C	1.48% [at 15.8 µM] (inactive)
CC1CCCC(=O)C1=O (stereo not given)	1.7% (inactive)
O=C(O)CNC(=O)c1ccccc1I	5.2% [at 35.3 µM] (inactive)
CCN(CC)CCNC(=O)c1cc(Cl)c(N)cc1OC	2.37% [at 35.3 µM] (inactive)
O=C1CC[C@@H](C(=O)O)N1	9.32% [at 35.3 µM] (inactive)
CC(C)(C(=O)c1cccnc1)c1cccnc1	6.49% [at 35.3 µM] (inactive)
Cc1ccc(NC(=O)N(C)C)cc1NC(=O)N(C)C	-4.33% (inactive)
O=C1OC[C@H](Cc2cccc(O)c2)[C@H]1Cc1cccc(O)c1	3.29% [at 35.3 µM] (inactive)
Nc1ccc(F)cc1	5.54% (inactive)
CC1C(C)(C)C2=C(C(=O)CCC2)C1(C)C (stereo not given)	1.6% (inactive)
CCOCCC(=O)OCC	-4.87% (inactive)
CCCCCCCC(=O)OCCCCCC	1.3% (inactive)
CCCCCCCCCCCSCC(=O)O	-10.3% (inactive)
O=C1NC(=O)c2cccc3cccc1c23	-7.03% (inactive)
